In PubChem BioAssay AID504810 (National Center for Advancing Translational Sciences (NCATS), 2011):
About 670 (0.2%) of roughly 330,000 compounds were called active. For the sample, actives were picked, then their nearest neighbours and some compounds at random. Values without a mark were called inactive.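 The calls were made as follows: active = activity change below a set negative limit, meaning inhibition stronger than a set level (cut at about -70% in these data); inconclusive = activity change between two set negative limits; inactive = the rest.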

The molecules below were run against Thyrotropin receptor (Homo sapiens) (UniProt P16473) (assay: Antagonists of the Thyroid Stimulating Hormone Receptor: HTS campaign). Details: TSHR-expressing cells, TSH-stimulated cAMP HTRF, 2 h; at 11.5 µM; active compounds read low.
Method in brief: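 Antagonism was scored as loss of TSH-driven cAMP in TSHR cells, stimulated with 4nM TSH (EC80) for 2 hours at 37 deg C and detected by homogeneous HTRF competition immunoassay.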
% is scaled to controls: 0 for no effect and ±100 for the full control effect.

Sequence of Thyrotropin receptor (Homo sapiens) (P16473 whole entry, looked up): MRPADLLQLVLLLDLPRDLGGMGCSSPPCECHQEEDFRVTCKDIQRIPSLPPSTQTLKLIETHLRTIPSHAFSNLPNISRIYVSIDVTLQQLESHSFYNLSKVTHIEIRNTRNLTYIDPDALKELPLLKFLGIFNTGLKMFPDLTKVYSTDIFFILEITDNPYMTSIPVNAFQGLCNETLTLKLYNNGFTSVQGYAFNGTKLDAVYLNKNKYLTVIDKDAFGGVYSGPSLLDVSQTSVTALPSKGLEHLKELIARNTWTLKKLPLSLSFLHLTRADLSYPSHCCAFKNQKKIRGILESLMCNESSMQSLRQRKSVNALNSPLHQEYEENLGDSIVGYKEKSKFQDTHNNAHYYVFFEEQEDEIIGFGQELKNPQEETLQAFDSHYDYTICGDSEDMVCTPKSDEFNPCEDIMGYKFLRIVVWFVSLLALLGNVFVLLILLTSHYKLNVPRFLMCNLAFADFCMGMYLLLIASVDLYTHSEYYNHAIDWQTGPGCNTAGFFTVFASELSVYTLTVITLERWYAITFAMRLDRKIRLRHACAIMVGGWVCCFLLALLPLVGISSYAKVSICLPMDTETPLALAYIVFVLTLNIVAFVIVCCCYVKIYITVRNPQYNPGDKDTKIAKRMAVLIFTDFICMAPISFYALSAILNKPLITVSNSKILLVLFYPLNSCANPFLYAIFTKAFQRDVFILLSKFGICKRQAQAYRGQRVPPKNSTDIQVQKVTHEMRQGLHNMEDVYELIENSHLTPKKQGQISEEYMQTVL

Question: Which activity change, negative = inhibition does the source give for COc1ccc(NC(=O)CSc2nnc(Cc3ccccc3)c(=O)n2N)cc1 here?
Answer: Its activity change, negative = inhibition is 7.33%.

Question: How did the activity change, negative = inhibition turn out when O=C(NC(Nc1nc2ccc([N+](=O)[O-])cc2s1)(C(F)(F)F)C(F)(F)F)c1ccccc1 was run?
Answer: Its activity change, negative = inhibition is -78.9% (active).

Question: Cc1ccc2cc(C)c(N3CCN(c4ccc(F)cc4)CC3)nc2c1 was tested. Which activity change, negative = inhibition did it give?
Answer: The activity change, negative = inhibition was 12.4%.

Question: O=C(Nc1ccccc1Cl)/C(Cl)=C(\Cl)S(=O)c1ccccc1 (stereo unspecified) was tested. Which activity change, negative = inhibition did it give?
Answer: Its activity change, negative = inhibition is -71.3% (active).

Question: For CCCCC(C(=O)NC(C)(C)C)N(Cc1ccccc1)C(=O)c1snc(C(N)=O)c1N (stereo unspecified), which activity change, negative = inhibition is on record?
Answer: Its activity change, negative = inhibition is -2.07%.

Question: For CC(C)(O)C#Cc1ccc(C(=O)N2CCC(C(N)=O)(N3CCCCC3)CC2)cc1, which activity change, negative = inhibition is on record?
Answer: Its activity change, negative = inhibition is 2.47%.

Question: How did the activity change, negative = inhibition turn out when O=C(CCNC(=O)Cn1ccc2ccccc2c1=O)NCCC1=CCCCC1 was run?
Answer: Its activity change, negative = inhibition is 9.22%.

Question: For CCOC(=O)c1ccc(NC(=O)c2nc[nH]c2C(=O)N[C@@H](CCCCNC(=O)OC(C)(C)C)C(=O)OC(C)(C)C)cc1, which activity change, negative = inhibition is on record?
Answer: The activity change, negative = inhibition was -6.71%.

Question: With CN(C)c1ccc(CNC(=O)CN2C(=O)COc3ccc(S(=O)(=O)N4CCCC4)cc32)cc1 as the molecule, how does the activity change, negative = inhibition read?
Answer: Its activity change, negative = inhibition is -5.17%.

Question: How did the activity change, negative = inhibition turn out when CCOC(CNC(=O)C(=O)NCC(c1ccco1)N1CCN(c2ccc(OC)cc2)CC1)OCC (stereo unspecified) was run?
Answer: Its activity change, negative = inhibition is 0.959%.

Question: Which activity change, negative = inhibition does the source give for Cc1ccc(S(=O)(=O)N2[C@@H](c3ccc(Br)cc3)C(C(=O)O)=C[C@H]2CC2CCCC2)cc1 here?
Answer: Its activity change, negative = inhibition is -5.29%.

Question: For NC(=O)C1CCN(c2nc(-c3cccc(F)c3)cs2)CC1, which activity change, negative = inhibition is on record?
Answer: Its activity change, negative = inhibition is -7.85%.

Question: CCN(CC)C(=O)CSc1nnc(-c2ccc(S(=O)(=O)NCc3ccccc3Cl)cc2)o1 was tested. Which activity change, negative = inhibition did it give?
Answer: The activity change, negative = inhibition was -13.6%.

Question: COC(=O)c1cc(=O)n(-c2c(Cl)cc(C(F)(F)F)cc2Cl)[nH]1 was tested. Which activity change, negative = inhibition did it give?
Answer: The activity change, negative = inhibition was -90% (active).

Question: With Cc1sc2ncn(CC(=O)NCCCC(=O)N3CCN(c4ccccc4F)CC3)c(=O)c2c1C as the molecule, how does the activity change, negative = inhibition read?
Answer: The activity change, negative = inhibition was 3.65%.

Question: For COc1ccc(C(=O)NCC2CCCN2S(=O)(=O)c2cccs2)cc1OC (stereo unspecified), which activity change, negative = inhibition is on record?
Answer: Its activity change, negative = inhibition is 4.47%.

Question: Which activity change, negative = inhibition does the source give for Cc1c(C)n2c(SCC(=O)NC3CCCC3)nnc2[nH]c1=O here?
Answer: Its activity change, negative = inhibition is -8.74%.

Question: For CC(=O)Nc1ccc(NC(=O)CN2C(=O)COc3ccc(S(=O)(=O)N4CCCCC4)cc32)cc1, which activity change, negative = inhibition is on record?
Answer: The activity change, negative = inhibition was 0.648%.

Question: Which activity change, negative = inhibition does the source give for Cc1ccc(N(CCC(=O)O)S(=O)(=O)c2cccc(C(F)(F)F)c2)cc1 here?
Answer: Its activity change, negative = inhibition is 22.4%.

Question: For CCNC(=O)NC(=O)C(C)OC(=O)C1CCN(S(=O)(=O)c2ccccc2F)CC1 (stereo unspecified), which activity change, negative = inhibition is on record?
Answer: Its activity change, negative = inhibition is 15.3%.

Question: Which activity change, negative = inhibition does the source give for CN(C(=O)C1CCN(c2ncnc3c2nc2n3CCCCC2)CC1)C1CCCCC1 here?
Answer: The activity change, negative = inhibition was 1.35%.

Question: CCn1ccnc1CNC(=O)CC1C(=O)NCCN1CCCc1ccccc1 (stereo unspecified) was tested. Which activity change, negative = inhibition did it give?
Answer: Its activity change, negative = inhibition is 8.41%.

Question: For O=C(Nc1ccc(-c2cscn2)cc1)C1CCCN(Cc2ccc(CO)o2)C1 (stereo unspecified), which activity change, negative = inhibition is on record?
Answer: Its activity change, negative = inhibition is 14.3%.

Question: For O=C(CCCN1C(=O)CCC1=O)Nc1ccc(Cl)c(C(F)(F)F)c1, which activity change, negative = inhibition is on record?
Answer: Its activity change, negative = inhibition is 1.2%.

Question: How did the activity change, negative = inhibition turn out when C[C@H](NC(=O)c1nc[nH]c1C(=O)NCC(=O)OC(C)(C)C)C(=O)OCc1ccccc1 was run?
Answer: The activity change, negative = inhibition was -7.53%.

Question: How did the activity change, negative = inhibition turn out when Cc1ccnc(NS(=O)(=O)c2ccc(NC(=O)c3oc4ccc(F)cc4c3C)cc2)n1 was run?
Answer: Its activity change, negative = inhibition is 4.87%.
